Source: PubChem BioAssay
PLC-beta3 inh – blocks human PLC-beta3 enzyme activity. Purified PLC-beta3, fluorogenic substrate, fluorescence. inhibition, % at 12.2 µM. 370,000 tested, 0.18% active. AID 720704; in the data active = inhibition above about 11%
ADAM17 inh – inhibitors of human ADAM17. P78536. 370,000 tested, 0.83% active. recombinant ADAM17, EDANS/DABCYL FRET peptide cleavage. inhibition, % at 6.95 µM;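 active = inhibition above the mean of compounds lying between control limits plus 3 SD, set per campaign, cut at about 8.5% in these data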
Target sequence (P78536 215-824 limits assumed): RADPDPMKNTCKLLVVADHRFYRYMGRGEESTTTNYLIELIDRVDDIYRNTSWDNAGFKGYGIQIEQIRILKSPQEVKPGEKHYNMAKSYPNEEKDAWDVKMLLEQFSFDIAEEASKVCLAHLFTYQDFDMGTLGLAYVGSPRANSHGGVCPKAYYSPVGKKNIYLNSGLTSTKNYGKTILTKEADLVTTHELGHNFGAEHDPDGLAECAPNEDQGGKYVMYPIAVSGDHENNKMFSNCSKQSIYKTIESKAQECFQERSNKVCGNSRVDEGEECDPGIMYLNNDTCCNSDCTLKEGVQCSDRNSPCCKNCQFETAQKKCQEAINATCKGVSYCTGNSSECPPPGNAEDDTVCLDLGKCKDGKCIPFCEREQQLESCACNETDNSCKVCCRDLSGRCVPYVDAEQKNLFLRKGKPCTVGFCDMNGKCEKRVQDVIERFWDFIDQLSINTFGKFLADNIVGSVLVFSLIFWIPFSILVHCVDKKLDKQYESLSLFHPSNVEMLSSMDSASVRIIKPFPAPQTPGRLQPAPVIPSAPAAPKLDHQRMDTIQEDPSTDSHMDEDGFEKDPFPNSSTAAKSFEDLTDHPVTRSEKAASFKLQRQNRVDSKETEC
KLK7 zymogen act – proKLK7 (human) activation, primary screen | activation, % at 7 µM | 370,000 tested, 0.9% active | purified proKLK7, EDANS-DABCYL substrate fluorescence; 100% is mature enzyme control, 0% vehicle | AID 652039;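 active = activation above the mean of all tested compounds plus 3 SD, computed per campaign excluding outliers beyond control limits, cut at about 13% in these data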
ADAM10 inh – inhibits human ADAM10; recombinant ADAM10, EDANS/DABCYL FRET peptide cleavage, 3 h; inhibition, % at 7 µM; 370,000 tested, 0.62% active;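 active = inhibition above a per-campaign cutoff equal to the mean of compounds falling between control-based bounds plus 3 SD, cut at about 20% in these data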
PLCg1 inh – blocks human PLC-gamma1 enzyme activity | purified PLC-gamma1, fluorogenic substrate, fluorescence | inhibition, % at 12.2 µM | 370,000 tested, 0.84% active | AID 720700; in the data active = inhibition above about 9.5%
ADAM10 confirm – human ADAM10 inhibition, confirmation; shares compounds with ADAM10 inh; ADAM10 QFRET peptide cleavage, EDANS fluorescence; inhibition, % at 6.95 µM; 2,100 tested, 1% active; AID 743208;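 active = inhibition above about 20% chosen separately for each screening run, limit read from the data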
ADAM17 counter – counter-screen for ADAM10 exosite inhibitors: inhibitors of human ADAM17. shares compounds with ADAM10 inh. inhibition, % at 6.95 µM. 2,100 tested, 0.5% active. ADAM17 QFRET peptide cleavage, EDANS fluorescence;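 active = mean triplicate inhibition above the solvent-only control wells' mean plus 3 SD, cut at about 12% in these data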
Each line names hits and unclear results; the compound was inactive in the other large screens (follow-up assays come after a bar, where shown). Hits are enriched below; roughly 2.9% of the tested compounds scored in any of these assays.

COC(=O)[C@]12C[C@H](CC(=O)NCc3cccc4ccccc34)C(=O)N(CCc3ccc(OC)c(OC)c3)C1=C[C@H](C(C)(C)C)O[C@@H]2C	ADAM10 inh 22 | ADAM10 confirm inactive | ADAM17 counter inactive
COc1ccc(CC(=O)O/N=C(\N)c2ccc(Br)cc2)cc1OC	none
CCc1ccc2c(CN3CCN(Cc4ccccc4)CC3)cc(=O)oc2c1	none
Cc1ccc(NC(=O)CNc2ccc(Cl)c(Cl)c2)cc1S(=O)(=O)N(C)C	ADAM10 inh 23 | ADAM10 confirm inactive | ADAM17 counter inactive
COc1ccc(C[C@H]2CN3C(=NC[C@@H]3Cc3ccc(O)cc3)N2CCNC(=O)c2ccc(C)c(Br)c2)cc1	none
O=C(N/N=C/c1cccnc1)c1ccc2ccccc2c1O	none
CN(C)c1ccc(C(CNS(=O)(=O)c2ccc(F)cc2)c2c[nH]c3ccccc23)cc1 (stereo not given)	ADAM10 inh 22 | ADAM10 confirm inactive | ADAM17 counter inactive
COC(=O)[C@]12C[C@H](CC(=O)NCc3cccc4ccccc34)C(=O)N(Cc3ccco3)C1=C[C@H](COCc1ccccc1)O[C@@H]2C	ADAM10 inh 22 | ADAM10 confirm inactive | ADAM17 counter inactive
CCOC(=O)CNC(=O)CSc1nnc(Cn2c(=O)sc3ccccc32)n1C	none
COC(=O)[C@]12C[C@H](CC(=O)N3CCCCC3)C(=O)N(Cc3cccc4ccccc34)C1=C[C@H](C1CCCC1)O[C@@H]2C	none
O=C(Nc1ccc(OC(F)F)c(Cl)c1)C(c1ccccc1)c1ccccc1	ADAM17 inh 14, ADAM10 inh 28 | ADAM10 confirm inactive | ADAM17 counter inactive
O=C(c1c(F)cccc1F)N1CCCC(c2nc(-c3ccc(F)cc3)no2)C1 (stereo not given)	none
COc1cc(C)c(C2NC(=O)c3ccccc3N2)cc1C (stereo not given)	none
CC(=O)Nc1ccc2c(c1)nc1n2CCOC1	ADAM10 inh 84 | ADAM10 confirm inactive | ADAM17 counter inactive
CCCOc1cc(C)c(Cl)cc1S(=O)(=O)N(CC)CC	none
CCOC(=O)N1CCN(C(=O)C[C@H]2C[C@@]3(C(=O)OC)C(=C[C@H](C4CCCC4)O[C@@H]3C)N(Cc3cccc4ccccc34)C2=O)CC1	ADAM10 inh 24 | ADAM10 confirm inactive | ADAM17 counter inactive
COc1ccc(NS(=O)(=O)c2ccc(-c3ccccn3)s2)cc1	ADAM10 inh 22 | ADAM10 confirm inactive | ADAM17 counter inactive
Cc1ccccc1CN(c1ccc(C(=O)Nc2ccccc2C(=O)NCc2ccco2)cc1)S(C)(=O)=O	ADAM10 inh 26 | ADAM10 confirm 20 | ADAM17 counter inactive
O=C(/C=C/c1ccco1)NC(=S)Nc1ccccc1	ADAM10 inh 23 | ADAM10 confirm inactive | ADAM17 counter inactive
COC(=O)[C@]12C[C@H](CC(=O)NCc3cccs3)C(=O)N(Cc3cccc4ccccc34)C1=C[C@H](C1CCCC1)O[C@@H]2C	ADAM10 inh 21 | ADAM10 confirm inactive | ADAM17 counter inactive
CC(=O)Oc1cccc(Nc2ncnc3ccccc23)c1	ADAM10 inh 83 | ADAM10 confirm inactive | ADAM17 counter inactive
C=C(C)COc1ccc(-c2nc(N)ncc2-c2ccc(OC)c(OC)c2)c(O)c1	none
COC(=O)[C@]12C[C@H](CC(=O)N3CCCCC3)C(=O)N(CCc3ccc(OC)c(OC)c3)C1=C[C@H](COCc1ccccc1)O[C@@H]2C	ADAM10 inh 58 | ADAM10 confirm inactive | ADAM17 counter inactive
CCCCNC(=O)C[C@H]1C[C@@]2(C(=O)OC)C(=C[C@H](C3CCCC3)O[C@@H]2C)N(Cc2cccc3ccccc23)C1=O	ADAM10 inh 24 | ADAM10 confirm inactive | ADAM17 counter inactive
COc1ccc(C(=O)NC(C)c2nnc(SCC(=O)NC3=NCCS3)n2C)cc1 (stereo not given)	none
